Assay results as given in PubChem BioAssay AID1159580 (chemical genetic matrix, 2015).
About 2,000 (36%) of roughly 5,500 compounds were called active. About 18% were inconclusive and are not listed. Cut-off read from the data, not from the text of the source: active = normalized growth mostly below about 0.91 (no sharp cut-off); inconclusive = no clear call, values can overlap the other calls; inactive = mostly above about 0.92. The list shows a part of the results.

Assay: chemical genetic growth profiling, strain panel (AID 1159580);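 note: tested at 20 µM; growth read once vehicle control cultures reached saturation at 30 °C; 1 = growth at the plate median or of vehicle wells; lower values mean less growth of the strain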
Settings: S. cerevisiae deletion strains, growth OD
[1] = locus YAL040C, strain CLN3, active compounds read low
[2] = locus YCL061C, strain MRC1 (second series), active compounds read low
[3] = locus YDR363W, strain ESC2, active compounds read low
[4] = locus YER002W, strain NOP16, active compounds read low
[5] = locus YMR307W, strain GAS1, active compounds read low
[6] = locus YNL153C, strain GIM3, active compounds read low
[7] = locus YNL175C, strain NOP13, active compounds read low
[8] = locus YNL197C, strain WHI3, active compounds read low
[9] = locus YNL224C, strain SQS1, active compounds read low
[10] = locus YOR083W, strain WHI5 (second series), active compounds read low
[11] = locus YPL055C, strain LGE1, active compounds read low
[12] = locus YPL241C, strain CIN2, active compounds read low

Measured: normalized growth

NC(=O)c1ncn(C2OC(CO)C(O)C2O)n1 (stereo not given)
inactive: [1] 1.01 | [2] 1 | [3] 1 | [4] 0.996 | [5] 1.01 | [6] 1.03 | [7] 1.01 | [8] 1.01 | [9] 1.02 | [10] 1.02 | [11] 1

COc1cc2c(CCNC(C)=O)c[nH]c2cc1Cl
inactive: [1] 0.983 | [3] 1.03 | [4] 0.956 | locus YGR078C, strain PAC10, active compounds read low 1.01 | [5] 1.01 | [6] 0.926 | [7] 0.989 | [8] 0.989 | [9] 1 | locus YNL322C, strain KRE1, active compounds read low 0.998 | [10] 1.03 | [12] 0.996

O=S1(=O)N(CCN2CC=C(c3c[nH]c4cc(F)ccc34)CC2)c2cccc3c2N1CCC3
inactive: [1] 0.981 | [2] 0.987 | [3] 0.997 | locus YJR075W, strain HOC1, active compounds read low 1 | [6] 0.851 | [7] 0.987 | [8] 0.994 | [9] 1.02 | [10] 0.958 | [11] 0.951 | [12] 0.977

N#CC(C#N)=Cc1c(-c2ccccc2Cl)[nH]c2ccccc12
inactive: locus YAR019C, strain CDC15, active compounds read low 0.968 | locus YBL105C, strain PKC1, active compounds read low 0.962 | locus YBR135W, strain CKS1, active compounds read low 0.965 | locus YBR136W, strain MEC1, active compounds read low 0.97 | locus YBR160W, strain CDC28, active compounds read low 0.969 | locus YDL017W, strain CDC7, active compounds read low 0.976 | locus YDL028C, strain MPS1, active compounds read low 0.972 | locus YDL101C, strain DUN1, active compounds read low 0.973 | locus YDL108W, strain KIN28, active compounds read low 0.975 | locus YDL132W, strain cdc53, active compounds read low 0.969 | locus YDL214C, strain PRR2, active compounds read low 0.919 | locus YDR052C, strain DBF4, active compounds read low 0.98 | locus YDR054C, strain cdc34, active compounds read low 0.931 | locus YDR226W, strain ADK1, active compounds read low 0.956 | locus YDR477W, strain SNF1, active compounds read low 0.901 | locus YER123W, strain YCK3, active compounds read low 0.889 | locus YER133W, strain GLC7, active compounds read low 0.93 | locus YFL009W, strain cdc4, active compounds read low 0.955 | locus YFL029C, strain CAK1, active compounds read low 0.96 | locus YFR003C, strain YPI1, active compounds read low 0.976 | locus YFR019W, strain FAB1, active compounds read low 0.924 | locus YFR028C, strain CDC14, active compounds read low 0.965 | locus YGR040W, strain KSS1, active compounds read low 0.907 | locus YGR052W, strain FMP48, active compounds read low 0.942 | locus YGR092W, strain DBF2, active compounds read low 0.938 | locus YHR079C, strain IRE1, active compounds read low 0.812 | locus YHR082C, strain KSP1, active compounds read low 0.932 | locus YHR205W, strain SCH9, active compounds read low 0.836 | locus YIL147C, strain SLN1, active compounds read low 0.971 | locus YJL095W, strain BCK1, active compounds read low 0.822 | locus YJL128C, strain PBS2, active compounds read low 0.958 | locus YJL157C, strain FAR1, active compounds read low 0.923 | locus YJR016C, strain ILV3, active compounds read low 0.956 | locus YJR066W, strain TOR1 (second series), active compounds read low 0.897 | locus YJR066W, strain TOR1, active compounds read low 0.902 | locus YKL048C, strain ELM1, active compounds read low 0.926 | locus YKL067W, strain YNK1, active compounds read low 0.918 | locus YKL101W, strain HSL1, active compounds read low 0.899 | locus YKL193C, strain SDS22, active compounds read low 0.967 | locus YKL203C, strain TOR2, active compounds read low 0.961 | locus YLR133W, strain CKI1, active compounds read low 0.905 | locus YLR403W, strain SFP1, active compounds read low 0.904 | locus YML070W, strain DAK1, active compounds read low 0.886 | locus YMR001C, strain CDC5, active compounds read low 0.969 | locus YMR205C, strain PFK2 (second series), active compounds read low 0.919 | locus YMR277W, strain FCP1, active compounds read low 0.967 | locus YNL006W, strain LST8, active compounds read low 0.96 | locus YNL020C, strain ARK1, active compounds read low 0.882 | locus YNL161W, strain CBK1, active compounds read low 0.966 | locus YNL183C, strain NPR1, active compounds read low 0.853 | locus YNL207W, strain RIO2, active compounds read low 0.974 | locus YNL222W, strain SSU72, active compounds read low 0.967 | locus YNL307C, strain MCK1 (second series), active compounds read low 0.84 | locus YOL078W, strain AVO1, active compounds read low 0.962 | locus YOL136C, strain PFK27, active compounds read low 0.87 | locus YOR061W, strain CKA2, active compounds read low 0.897 | locus YOR119C, strain RIO1, active compounds read low 1 | locus YOR231W, strain MKK1, active compounds read low 0.867 | locus YOR329C, strain SCD5, active compounds read low 0.968 | locus YPL031C, strain PHO85, active compounds read low 0.907 | locus YPL153C, strain RAD53, active compounds read low 0.905 | locus YPL204W, strain HRR25, active compounds read low 0.884 | locus YPL209C, strain IPL1, active compounds read low 0.973 | locus YPR025C, strain CCL1, active compounds read low 0.961 | locus YPR106W, strain ISR1, active compounds read low 0.954 | locus YPR111W, strain DBF20, active compounds read low 0.927 | strain NNK1, active compounds read low 0.959 | strain TSCII, active compounds read low 0.964
active: locus YHR030C, strain SLT2, active compounds read low 0.654 | locus YLR113W, strain HOG1, active compounds read low 0.821 | locus YPL256C, strain CLN2, active compounds read low 0.779
